Experimental findings from PubChem BioAssay (NCATS) are described below.

Structures are written as SMILES. Values joined by “and” are separate entries in the source; they are usually repeats but may differ in a detail not shown here. Equal values may be shown once. Records with an inconclusive call do not appear. Active and inactive are the calls of the source. Unless noted, calls come from the whole dose curve; as a rule, active = well fitted curve in the direction sought with a large enough effect; inconclusive = small, poorly fitted or top-dose-only effect, or another doubt; inactive = no such curve, though single readings can be large; an effect the other way counts as inactive or inconclusive.

The nature of assay [1]: qHTS Assay for Identifying Gametocytocidal Compounds (AID 743244).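 For max response: % is set by controls: 0 for no effect and ±100 for the full control effect; actives lower the fluorescent signal which means gametocytes are killed.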 Note: potency is the fitted concentration of half-maximal effect. Particulars: P. falciparum 3D7 stage III-V gametocytes, alamarBlue, 72 h; max response: stronger effect = lower value. The essentials: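 Viability read-out was resazurin reduction (alamarBlue, 24 h) measured at Ex 525/Em 598 nm. Beforehand, late-stage (III-V) 3D7 P. falciparum gametocytes at 20,000 cells/well were incubated with compound 72 h at 37C under 5% CO2.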

Assay [2] is described as follows: qHTS assay to identify small molecule inhibitors of chordoma cells - UCH-1 (AID 1259355). Note: % is set by controls: 0 for no effect and ±100 for the full control effect; nearly all actives have a fitted effect of over 55% in size. The method in brief: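 Screening used approved and investigational drugs in 15-point titration against 800 seeded cells per well. A fixed combination of auranofin with camptothecin, doxorubicin, rubitecan and topotecan followed compound addition, and growth was scored by CellTiter-Glo after 48hr.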
For orientation: Quantitative high-throughput screening tests each substance at several concentrations.

Assay [3] in a line: qHTS assay to identify small molecule inhibitors of chordoma cells - UCH-2 (AID 1259356). Note: % is set by controls: 0 for no effect and ±100 for the full control effect.
A short description of assay [4]: P-glycoprotein substrates identified in KB-8-5-11 adenocarcinoma cell line, qHTS therapeutic library screen (AID 1346987). Note: nearly all actives have a fitted effect of over 65% in size. Note: potency is the fitted concentration of half-maximal effect. The essentials:
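Human cervical adenocarcinoma KB-8-5-11 cells, selected in colchicine to over-express P-gp and assayed without it, were exposed for 72 h to titrated compounds. An ATP-based luminescent viability signal gave AC50.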

The nature of assay [5]: qHTS assay for cell viability of HEK293 cells (AID 743288). Note: % is set by controls: 0 for no effect and ±100 for the full control effect; nearly all actives have a fitted effect of over 50% in size. Particulars: ATP luminescence (CellTiter-Glo), 18 h; max response: stronger effect = lower value. The method in brief: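 ATP luminescence (CellTiter-Glo) reports metabolically competent cell number after parental HEK293 cells, 2,000/well, were treated with DMSO-dissolved compounds for 18 h at 37 C; reagent incubation 30 min, room temperature.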

A short description of assay [6]: qHTS assay for cell viability of the p53RE-bla HCT-116 cell line (AID 743292). Note: % is set by controls: 0 for no effect and ±100 for the full control effect; nearly all actives have a fitted effect of over 55% in size. The method in brief:
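After plating at 4,000 cells per well and a 5 h rest at 37 C, HCT-116 cells carrying p53RE-bla received test chemicals in DMSO. Sixteen hours later at 37 C, CellTiter-Glo was added and luminescence recorded following 30 min at room temperature.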

The nature of assay [7]: qHTS profiling for inhibitors of Plasmodium falciparum (3D7) proliferation (AID 743322).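 Note: infected erythrocytes exposed to compound for 72 h before lysis; 100% = DMSO vehicle wells and 0% = 0.29 µM artemisinin.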 Particulars: P. falciparum 3D7 proliferation; at 28.7 µM (top of the series). The essentials: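 Parasite DNA was quantified by SYBR Green I fluorescence (ex 485, em 535 nm) after overnight lysis in saponin/Triton buffer at room temperature. Cultures at 0.3% parasitemia and 2.5% hematocrit were first exposed to compound for 72 h at 37 C; signals were normalised to artemisinin (0.29 uM) and vehicle wells.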

The nature of assay [8]: qHTS profiling for inhibitors of Plasmodium falciparum (DD2) proliferation (AID 743323; call rule not given here). Conditions: lower = more inhibition; at 28.7 µM (top of the series). The essentials: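 SYBR Green fluorescence (ex 485, em 535 nm) of lysed cultures gives parasite DNA content; wells normalized to artemisinin (0.29 uM) and DMSO controls. Infected red cells: 0.3% parasitemia, 2.5% hematocrit, 72 h, 37 C.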

Assay [9] in a line: qHTS profiling for inhibitors of Plasmodium falciparum (HB3) proliferation (AID 743324).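 Note: 100% = DMSO vehicle wells and 0% = artemisinin-treated control wells.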 Conditions: Plasmodium falciparum HB3 blood-stage proliferation; at 28.7 µM (top of the series). The essentials:
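SYBR Green fluorescence (485 ex/535 em) of lysed cultures, incubated overnight at room temperature in the dark, quantifies parasite DNA. Infected erythrocytes at 0.3% parasitemia and 2.5% hematocrit were exposed 72 h; values normalized to DMSO and 0.29 uM artemisinin controls.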

`COC([CH2][Hg])CNC(=O)c1ccccc1OCC(=O)O` (configuration not stated): the max response in assay [1] is 2.8% (inactive). Moreover, the Potency entry in [2], in assay [3] and in assay [4] was “inactive” each time.

Turning to `C[C@]12CC[C@H]3[C@@H](CC[C@@]45O[C@@H]4C(O)=C(C#N)C[C@]35C)[C@@H]1CC[C@@H]2O`, in [1], the max response was -8.72% (inactive). The Potency entry in assay [2] and in assay [3] was “inactive” throughout.

For `CCCCCCC(=O)O[C@H]1CC[C@H]2[C@@H]3CC[C@H]4CC(=O)C=C(C)[C@]4(C)[C@H]3CC[C@]12C`, in assay [1], the max response was 7.58% (inactive). The Potency result in assay [2] and in assay [3] was “inactive” each time.

With `CC[C@H](C)[C@H]1O[C@]2(C=C[C@@H]1C)C[C@@H]1C[C@@H](C/C=C(\C)[C@@H](O[C@H]3C[C@H](OC)[C@@H](O[C@H]4C[C@H](OC)[C@@H](O)[C@H](C)O4)[C@H](C)O3)[C@@H](C)/C=C/C=C3\CO[C@@H]4[C@H](O)C(C)=C[C@@H](C(=O)O1)[C@]34O)O2`, the max response in assay [1] is -7.27% (inactive). The Potency result in [2] and in [3] was “inactive” throughout.

Turning to `C[C@@H](CO)NC(=O)[C@@H]1C=C2c3cccc4[nH]cc(c34)C[C@H]2N(C)C1`, in assay [1], the max response is -6.08% (inactive). Also, the Potency entry in assay [2] and in assay [3] was “inactive” throughout.

Consider `O=C/C=C/c1ccccc1`, for which the max response in assay [1] was 4.39% (inactive); in [5], -23.6% (inactive). The Potency result in assay [6], in assay [2], in assay [3] and in assay [4] was “inactive” each time.

On to `N#CN`, for which the max response in assay [1] is 10.9% (inactive); in [5] it was -11.1% (inactive). In addition, the Potency result in assay [6], in [2], in assay [3] and in [4] was “inactive” each time.

Regarding `ClC(Cl)(Cl)Cl`, the max response in [5] is -6.99% (inactive) and 5.96% (inactive). Also, the Potency entry in assay [6], in assay [2], in [3] and in assay [4] was “inactive” each time.

For `O=[N+]([O-])c1ccccc1`, the max response was 18.1% (inactive) in [1]; -0.844% (inactive) and 8.43% (inactive) in assay [5]. Further, the Potency result in assay [6], in [2], in assay [3] and in [4] was “inactive” throughout.

Consider `C[C@]12C[C@H]3S[C@H]3C[C@@H]1CC[C@@H]1[C@@H]2CC[C@]2(C)[C@@H](O)CC[C@@H]12`, for which the max response in [1] is 1.49% (inactive). Moreover, the Potency entry in [2] and in assay [3] was “inactive” in each case.

For the compound `O=[N+]([O-])c1cc(I)c(O)c(I)c1`, the max response in assay [1] is 0.0812% (inactive). The Potency entry in [2] and in [3] was “inactive” throughout.

For the compound `C[C@]12CCC(=O)C[C@@H]1CC[C@@H]1[C@@H]2CC[C@]2(C)[C@@H](O)CC[C@@H]12`, the max response in [1] is 17.9% (inactive); in [5], -9.61% (inactive) and -12.6% (inactive). The Potency result in assay [6], in assay [2] and in assay [3] was “inactive” each time. In assay [4], the Potency was 8.2 µM (active).

Take `Clc1ccccc1Cl`: the max response in [5] is 2.94% (inactive). In addition, the Potency entry in [6], in assay [2], in assay [3] and in assay [4] was “inactive” in each case.

For the compound `CC(=O)[C@H]1CC[C@H]2[C@@H]3CC[C@@H]4C[C@H](O)CC[C@]4(C)[C@H]3CC[C@]12C`, the max response in assay [1] is -3.94% (inactive). The Potency entry in [2] and in [3] was “inactive” in each case.

In the case of `CC(C)(C)c1cc(O)ccc1O`, the Potency in [1] was 31.6 µM (active) and 3.55 µM (active). In assay [5], the max response is -11% (inactive) and 8.59% (inactive) and 5.79% (inactive). Moreover, the Potency result in assay [6], in [2], in assay [3] and in [4] was “inactive” in each case.

Regarding `[O]=[Cd]`, the max response in assay [5] is 3.33% (inactive). Besides, the Potency result in [6], in [2], in assay [3] and in assay [4] was “inactive” throughout.

Take `ClC1C(Cl)C(Cl)C(Cl)C(Cl)C1Cl` (configuration not stated): the max response in assay [5] is -11% (inactive) [middle of 4 runs]. Also, the Potency entry in [6], in assay [2], in [3] and in assay [4] was “inactive” in each case.

Regarding `C[C@]12CC[C@H]3[C@@H](CCC4=C(O)C(=O)CC[C@@H]43)[C@@H]1CC[C@@H]2OC(=O)CCC1CCCC1`, the max response in assay [1] is -3.51% (inactive). The Potency result in assay [2] and in assay [3] was “inactive” each time.

`C=CC[C@]1(O)CC[C@H]2[C@@H]3CCC4=CCCC[C@@H]4[C@H]3CC[C@@]21C`: in assay [1], the max response is 15.3% (inactive). The Potency entry in assay [2] and in assay [3] was “inactive” in each case.

Take `C[C@H]1CCC[C@H](O)CCCCCc2cc(O)cc(O)c2C(=O)O1`: the values for the max response in assay [1] and in [5] were 5.29% (inactive) and -4.88% (inactive), respectively. Also, the Potency entry in assay [6], in assay [2] and in [3] was “inactive” each time. Also, the Potency in assay [4] is 14.6 µM (active).

Consider `Oc1ccc2c3c1O[C@H]1[C@@H](O)CC[C@@]4(O)[C@@H](C2)N(CC2CCC2)CC[C@]314`, for which the max response in assay [1] was 2.47% (inactive). Further, the Potency entry in assay [2] and in [3] was “inactive” in each case.

For the compound `C/C(=C\c1csc(C)n1)[C@@H]1C[C@@H]2O[C@]2(C)CCC[C@H](C)[C@H](O)[C@@H](C)C(=O)C(C)(C)[C@@H](O)CC(=O)O1`, the max response in assay [1] was 12.6% (inactive). Further, in [7], the remaining parasite growth % (stronger effect = lower value) stood at 11%. In assay [8], this compound registered an activity, percent of control of 13%. The compound further displayed a remaining proliferation (% of control), lower = more inhibition in assay [9] of 14.1%. Further, the Potency entry in assay [2] and in assay [3] was “inactive” in each case. Moreover, the Potency in assay [4] is 0.0366 µM (active).

For `CCC1C(C)=NN=C(c2ccc(OC)c(OC)c2)c2cc(OC)c(OC)cc21` (configuration not stated), the max response in [1] was 2.95% (inactive). Further, the Potency result in assay [2] and in assay [3] was “inactive” each time.

For `O=C(NCNC(=O)NC1C(=O)NC(=O)N1CO)NC1C(=O)NC(=O)N1CO` (configuration not stated), the max response was 20.5% (inactive) in assay [1] and -3.93% (inactive) in [5]. Besides, the Potency entry in [6], in assay [2], in assay [3] and in assay [4] was “inactive” in each case.

Turning to `O=c1[nH]c(=O)n(Cl)c(=O)n1Cl`, the max response in assay [5] was -3.48% (inactive). The Potency entry in assay [6], in [2], in assay [3] and in assay [4] was “inactive” each time.

With `CCOC(=O)c1ccccc1C(=O)OCC`, the max response in assay [1] was 6.33% (inactive); in assay [5], -2.28% (inactive) and 4.29% (inactive) and 3.24% (inactive). Besides, the Potency entry in assay [6], in assay [2], in assay [3] and in assay [4] was “inactive” each time.
